Measured values reported in PubChem BioAssay (NCATS).
Values joined by “and” are separate entries in the source; they are usually repeats but may differ in a detail not shown here. Identical values can stand only once. Inconclusive results are not listed. Unmarked numbers belong to inactive results. Active and inactive are the calls of the source. Calls follow the shape of the dose curve; as a rule, active = well fitted inhibition curve with a large enough effect; inconclusive = small, poorly fitted or top-dose-only effect; inactive = flat fitted curve, though single readings scatter.
% is scaled to controls: 0 for no effect and ±100 for the full control effect; potency is read from the fitted curve at half-maximal effect.

What follows are compounds tested on CRL-7250 (assay: Cytotoxic Profiling of Annotated Libraries Using Quantitative High-Throughput Screening (AID 1296008; also: nearly all actives have a fitted effect of over 60% in size)). Settings: Five cell lines viability, CellTiter-Glo ATP luminescence, 48-72 h; max response: hits give low values.
How it was run: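 Cytotoxicity was measured as CellTiter-Glo ATP luminescence, read after 10 min at room temperature. Compound treatment of the cells lasted 48 or 72 hr at 37 degrees Celsius in a qHTS format.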
`CCC(=O)N[C@H]1CC[C@H](C(=O)N(C)c2ccc(-c3nc4ccccc4o3)cc2)C1` was tested, and the max response was -6.63%.
`COc1ccc(-c2ccc3c(N4CCOC[C@H]4C)nc(N4CCOC[C@H]4C)nc3n2)cc1CO` was tested, and the Potency was 0.0093 µM (active).
In the case of `NC(=O)c1ccc(-c2nc(-c3ccc4c(c3)OCO4)c(-c3ccccn3)[nH]2)cc1`, the max response is reported as 3.54%.
Work on `Cc1cc2c(F)c(Oc3ncnn4cc(OC[C@@H](C)O)c(C)c34)ccc2[nH]1` yielded a max response of -47.3%.
With `CS(=O)(=O)c1ccc(C(=O)Nc2ccc(Cl)c(-c3ccccn3)c2)c(Cl)c1` the max response was -4.31% and 3.97%.
In the case of `CN(C)c1ccc(C2Nc3ccc4ccccc4c3C3=C2C(=O)CC(C)(C)C3)cc1Br` (stereo not drawn), the max response is reported as -23.7% and -20.8%.
For `CC1(C)Cc2c(-c3ccccc3)c(-c3ccc(Cl)cc3)c(CC(=O)O)n2C1`, the max response was 2.44%.
For `Cn1c(=O)c(F)c(Nc2ccc(I)cc2F)c2c(=O)n(C[C@@H](O)CO)cnc21`, the Potency was 0.935 µM (active).
`Cc1c(CCOc2ccc(C(=O)O)cc2)c2cc(Cl)ccc2n1C(c1ccccc1)c1ccccc1` gave a max response of -5.22%.
`COc1cc2c(cc1OC)CN(CCc1ccc(NC(=O)c3cccc4c(=O)c5cccc(OC)c5[nH]c34)cc1)CC2` was tested, and the max response was 0.448% and -2.79%.
`CC(C)(C)NCC(O)c1ccc(O)c(CO)c1` (stereo not drawn) was tested, and the max response was -2.87% and 2.98%.
`CCC(C)N(C)C(=O)c1cc2ccccc2c(-c2ccccc2Cl)n1` (stereo not drawn) gave a max response of 0.969%.
With `CC[C@@H](C)[C@H](NC(=O)[C@H](CC1CCCCC1)NC(=O)c1ccno1)C(=O)N1CCC2(CCc3ccccc32)CC1` the max response was -8.58% and -11.9%.
`Cc1ccc(-n2nc(C(C)(C)C)cc2NC(=O)Nc2ccc(OCCN3CCOCC3)c3ccccc23)cc1` was tested, and the max response was 1.93% and -9.63%.
With `CCCCCCCc1ccc(CCc2cccc(O)c2C(=O)O)cc1` the max response was -0.808%.
With `COc1ccc(CCN2CCN(CCCc3ccccc3)CC2)cc1OC` the outcome was “inactive”.
`Nc1nc2[nH]cc(CCc3ccc(C(=O)N[C@@H](CCC(=O)O)C(=O)O)cc3)c2c(=O)[nH]1` gave a max response of -1.95%.
`O=C(O)COCCN1CCN(C(c2ccccc2)c2ccc(Cl)cc2)CC1` (stereo not drawn) was tested, and the max response was -0.386%.
Compound `O=C1[C@H](Cc2ccc(O)cc2)N2C(=O)CCN(C(=O)NCc3ccccc3)[C@H]2CN1Cc1cccc2ccccc12` has a max response of -59.7%.
With `CNC(=O)c1ccc(C)c(-n2c(C)cc(OCc3ccc(F)cc3F)c(Br)c2=O)c1` the max response was -9.42%.
`Cc1cc(C=c2sc3nc4ccccc4n3c2=O)c(C)n1-c1ccccc1` showed a max response of -1.5%.
With `COc1ccccc1[C@H](c1cccc2ccccc12)[C@@](C)(C#N)C(=O)N1CCC(c2cccc(C(F)(F)F)c2)CC1` the Potency was 26.4 µM (active).
In the case of `COc1cc(Oc2ccnc3cc(OC)c(OC)cc23)ccc1NC(=O)NC(C)c1nccs1` (stereo not drawn), the max response is reported as -3.15% and -18.6%.
With `COc1ccc(CC2=NN3C([C@@H](CCc4ccccc4)[C@@H](C)O)=NC(C)C3C(=O)N2)cc1OC` (stereo partly drawn) the max response was -0.833%.
With `CO[C@@H]1[C@H](N(C)C(=O)c2ccccc2)C[C@H]2O[C@]1(C)n1c3ccccc3c3c4c(c5c6ccccc6n2c5c31)C(=O)NC4` the Potency was 1.48 µM (active).
In the case of `CCn1c(-c2nonc2N)nc2cnc(Oc3cccc(NC(=O)c4ccc(OCCN5CCOCC5)cc4)c3)cc21`, the Potency is reported as 20.9 µM (active).
With `COCC(=O)NCC=Cc1ccc2ncnc(Nc3ccc(Oc4ccc(C)nc4)c(C)c3)c2c1` the Potency was 23.5 µM (active).
For `COc1ccc(COc2cc3oc(=O)c4cc(C(C)O)ccc4c3cc2OC)cc1` (stereo not drawn), the Potency was 10.5 µM (active).
`CCCn1c(=O)c2[nH]c(C34CC5CC3C[C@@H](C5)C4)nc2n(CCC)c1=O` was tested, and the outcome was “inactive”.
`CCN(c1ccccc1)c1cc(NC)[n+](C)c(C)n1` was tested, and the max response was -1.6%.
With `Cn1cc(-c2ccc3nnc(C(F)(F)c4ccc5ncccc5c4)n3n2)cn1` the max response was -14.4%.
Compound `CCN(CC)CCCC(C)Nc1nc(C)cc(Nc2ccc3nc(C)cc(N)c3c2)n1` (stereo not drawn) has a max response of -4.56%.
With `O=S(=O)(N=Cc1c(O)ccc2ccccc12)c1cccs1` the max response was -0.432%.
For `CC(C)(Sc1ccc(CCN(CCCCC2CCCCC2)C(=O)NC2CCCCC2)cc1)C(=O)O`, the max response was -21.5% and -0.943%.
With `c1ccc([C@H]2CN3CCSC3=N2)cc1` the max response was -3.88% and 4.82%.
In the case of `Cc1csc(NC(=O)c2sc3nc4c(c(C(F)(F)F)c3c2N)CCC4)n1`, the max response is reported as -0.546% and -0.36%.
`CCC(C)n1ncn(-c2ccc(N3CCN(c4ccc(OC[C@H]5CO[C@](Cn6cncn6)(c6ccc(Cl)cc6Cl)O5)cc4)CC3)cc2)c1=O` (stereo partly drawn) gave a max response of -2.71%.
With `CC[C@H](Nc1ncnc2nc[nH]c12)c1nc2cccc(F)c2c(=O)n1-c1ccccc1` the max response was -4.35%.
